Records with an inconclusive call do not appear. Calls of active or inactive are those of the source. The call rests on the fitted dose curve; in most records, active means well fitted cell-killing curve with a large enough effect in the repeat runs; inconclusive means weak or mixed curves, or effect the other way; inactive means flat fitted curve, though single readings scatter.
assay: cAMP Responsive Elements (CRE) small molecule antagonists, cell-based qHTS assay: qHTS cell viability counter screen (AID 2060913); details: CRE-bla HEK293T viability, CellTiter-Glo luminescence, 5 h; series mostly up to 92.4 µM; viability change, negative = cytotoxic: at the top concentration; further: nearly all actives have a fitted effect of over 40% in size; further: potency means the concentration at half of the fitted maximal effect
How it was run: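 Steps: cells plated and held 18 hrs at 37 C/5% CO2; compounds and NKH477 (0.25 uM final) added; 3 hrs incubation; reporter substrate read; CellTiter-Glo added to measure cytotoxicity by luminescence.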
On the % scale 0 is the no-effect control and ±100 the full control effect.

| SMILES | Potency | viability change, negative = cytotoxic |
| --- | --- | --- |
| CC(C)CCCCCCOC(=O)c1ccccc1C(=O)OCCCCCCC(C)C | inactive | – |
| Nc1ccc(Sc2ccc(N)cc2)cc1 | – | 4.2% (inactive) |
| C=C(C)C(=O)OCC(CC)CCCC (configuration not stated) | inactive | – |
| C=CCN1CC[C@]23CCCC[C@H]2[C@H]1Cc1ccc(O)cc13 | – | 1.11% [at 42.5 µM] (inactive) |
| NC(=O)c1ccc(N)nc1 | – | 4.37% (inactive) |
| CC(C)(C)CC(C)(C)c1ccc(O)cc1 | 43.3 µM (active) | – |
| CCN(CC)c1ccccc1 | inactive | – |
| COP(=S)(Oc1cc(Cl)c(Br)cc1Cl)c1ccccc1 (configuration not stated) | – | -20.8% (inactive) |
| CC1N=C(N)OC1c1ccccc1 (configuration not stated) | – | -1.82% (inactive) |
| Cc1nn(-c2cc(NS(C)(=O)=O)c(Cl)cc2Cl)c(=O)n1C(F)F | – | -1.84% (inactive) |
| BrCCCCCCBr | – | 0.438% (inactive) |
| O=C1c2ccccc2C(=O)N1SC(Cl)(Cl)Cl | inactive | – |
| CN(C)C(=O)Oc1cc(OC(=O)N(C)C)cc(C(O)CNC(C)(C)C)c1 (configuration not stated) | – | 3.61% [at 42.5 µM] (inactive) |
| O=C1CN2CCOC2(c2ccccc2Cl)c2cc(Cl)ccc2N1 (configuration not stated) | – | -1.36% [at 42.5 µM] (inactive) |
| COC(=O)c1ccccc1S(=O)(=O)NC(=O)Nc1nc(C)nc(OC)n1 | – | 7.45% (inactive) |
| CCc1ccc(C2CCNCC2)cc1 | – | -4.23% [at 42.5 µM] (inactive) |
| COc1cccc2c1C(=O)c1c(O)c3c(c(O)c1C2=O)C[C@@](O)(C(=O)CO)CC3OC1CC(N2CCOC(OC)C2)C(O)C(C)O1 (some centres not stated) | – | 10.2% [at 42.5 µM] (inactive) |
| CN(C)CCc1c[nH]c2ccccc12 | – | -3.07% (inactive) |
| COc1ccc(OC)c(C=O)c1 | – | 12% (inactive) |
| COc1ccc([N+](=O)[O-])cc1O | – | -7.08% [at 42.5 µM] (inactive) |

| SMILES | Potency | viability change, negative = cytotoxic |
| --- | --- | --- |
| CCCCCCCCCCCCBr | – | -13.3% (inactive) |
| O=C(O)C(F)(F)C(F)(F)C(F)(F)C(F)(F)C(F)(F)C(F)(F)C(F)(F)F | inactive | – |
| Nc1c(Cl)c(Cl)c(Cl)c(Cl)c1Cl | – | -4.03% (inactive) |
| O=c1[nH]c2ccccc2n1C1CCNCC1 | – | 20.4% [at 42.5 µM] (inactive) |
| [Cl][Sn]([Cl])([Cl])[Cl] | – | 0.451% (inactive) |
| C=CC(=O)OCCCCOC(=O)C=C | – | 4.19% (inactive) |
| CN1CCC(N(Cc2ccccc2)c2ccccc2)CC1 | – | 7.28% [at 42.5 µM] (inactive) |
| CC1COC2(c3ccccc3Cl)c3cc(Cl)ccc3NC(=O)CN12 (configuration not stated) | – | 3.64% [at 42.5 µM] (inactive) |
| CCC1(CCC(C)C)C(=O)NC(=O)NC1=O | – | 2.94% (inactive) |
| Nc1ccccc1C(=O)OCC(O)CO (configuration not stated) | – | 4.8% [at 42.5 µM] (inactive) |
| CCC(C)(C)O | – | -2.24% (inactive) |
| O=C(O)c1nc(Cl)ccc1Cl | inactive | – |
| O=[N+]([O-])c1cc(C(F)(F)F)cc([N+](=O)[O-])c1Cl | – | -8.62% (inactive) |
| Nc1nc(=S)[nH][nH]1 | – | -9.44% (inactive) |
| CO/C=C(/C(=O)OC)c1ccccc1Oc1cc(Oc2ccccc2C#N)ncn1 | 65.2 µM (active) | – |
| CC(C)C1(C)N=C(c2nc3ccccc3cc2C(=O)O)NC1=O (configuration not stated) | inactive | – |
| CCCC[N+]1(C)CCCC1 | inactive | – |
| Cn1sc(Cl)cc1=O | – | -0.346% (inactive) |
| BrCC1CO1 (configuration not stated) | – | 1.81% (inactive) |
| O=C1CC[C@@]2(O)[C@H]3Cc4ccc(O)c5c4[C@@]2(CCN3CC2CC2)[C@H]1O5 | – | -3.23% [at 42.5 µM] (inactive) |

assay: cAMP Responsive Elements (CRE) small molecule agonists, cell-based qHTS assay: qHTS cell viability counter screen (AID 2060914); details: CRE-bla HEK293T viability, CellTiter-Glo luminescence, 5 h; series mostly up to 92.4 µM; activity change, negative = cytotoxicity: at the top concentration;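 further: viability read after 3 h of compound exposure; nearly all actives have a fitted effect of over 50% in size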
How it was run: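 CRE-bla HEK293T cells in 10% dialyzed FBS medium were exposed to compounds for 3 h at 37C after 18 h plating. CellTiter-Glo was then added in the same wells, and luminescence was read after 30 min at room temperature.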

| SMILES | Potency | activity change, negative = cytotoxicity |
| --- | --- | --- |
| C=C(C)C(=O)OCC(CC)CCCC (configuration not stated) | inactive | – |
| COP(=S)(Oc1cc(Cl)c(Br)cc1Cl)c1ccccc1 (configuration not stated) | – | -11.2% (inactive) |
| CC1N=C(N)OC1c1ccccc1 (configuration not stated) | – | -2.42% (inactive) |
| CN(C)C(=O)Oc1cc(OC(=O)N(C)C)cc(C(O)CNC(C)(C)C)c1 (configuration not stated) | – | 5.01% [at 42.5 µM] (inactive) |
| CCc1ccc(C2CCNCC2)cc1 | – | 3.83% [at 42.5 µM] (inactive) |
| CN(C)CCc1c[nH]c2ccccc12 | – | -0.143% (inactive) |
| O=C(O)C(F)(F)C(F)(F)C(F)(F)C(F)(F)C(F)(F)C(F)(F)C(F)(F)F | – | 4.51% (inactive) |
| Nc1ccccc1C(=O)OCC(O)CO (configuration not stated) | – | -13% [at 42.5 µM] (inactive) |
| O=C(O)c1nc(Cl)ccc1Cl | inactive | – |
| Nc1nc(=S)[nH][nH]1 | – | 2.24% (inactive) |
| CCCC[N+]1(C)CCCC1 | inactive | – |
| Cn1sc(Cl)cc1=O | – | 4.87% (inactive) |

— PubChem BioAssay (Tox21)
